From the supplement of paper PMC11732987, “Enantioselective OTUD7B fragment discovery through chemoproteomics screening and high-throughput optimisation” (Communications Chemistry, 2025)

Columns and labels:
Test in all cases: log2 ratio of Biotin-Ahx-Ub-VS probe labelling (fragment/DMSO); higher = less target engagement (more negative = stronger competition), active = hit call of the paper (q ≤ 0.05, log2 ratio ≤ -1)
Conditions in all cases: compound concentration: 200 uM; treatment time: 3 h
OTUD6B = target: T1, OTUD6B (UniProt Q8N6M0)
T1 sequence (whole entry): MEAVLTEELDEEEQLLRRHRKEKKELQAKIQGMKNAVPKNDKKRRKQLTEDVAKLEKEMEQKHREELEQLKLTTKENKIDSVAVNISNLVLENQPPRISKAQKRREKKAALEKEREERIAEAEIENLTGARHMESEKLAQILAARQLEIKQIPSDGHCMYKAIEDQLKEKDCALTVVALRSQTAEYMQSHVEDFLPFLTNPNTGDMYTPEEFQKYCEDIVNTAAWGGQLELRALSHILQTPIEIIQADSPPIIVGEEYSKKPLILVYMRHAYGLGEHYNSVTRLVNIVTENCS
Summary of the method: (§1)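 Average log2 ratios of fragment over vehicle were obtained by unpaired t-test from global-median-normalised Spectronaut label-free quantities. Proteins with ≥2 unique peptides were included. HEK293T lysate (495 µg per sample) was treated in triplicate with fragment at 200 µM or vehicle for 3 h, then with Biotin-Ahx-Ub-VS at 0.5 µM final for 1 h, and labelled DUBs were NeutrAvidin-enriched and run by diaPASEF LC-MS/MS.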

OTUD7B = target: T2, OTUD7B (UniProt Q6GQQ9)
T2 sequence (whole entry): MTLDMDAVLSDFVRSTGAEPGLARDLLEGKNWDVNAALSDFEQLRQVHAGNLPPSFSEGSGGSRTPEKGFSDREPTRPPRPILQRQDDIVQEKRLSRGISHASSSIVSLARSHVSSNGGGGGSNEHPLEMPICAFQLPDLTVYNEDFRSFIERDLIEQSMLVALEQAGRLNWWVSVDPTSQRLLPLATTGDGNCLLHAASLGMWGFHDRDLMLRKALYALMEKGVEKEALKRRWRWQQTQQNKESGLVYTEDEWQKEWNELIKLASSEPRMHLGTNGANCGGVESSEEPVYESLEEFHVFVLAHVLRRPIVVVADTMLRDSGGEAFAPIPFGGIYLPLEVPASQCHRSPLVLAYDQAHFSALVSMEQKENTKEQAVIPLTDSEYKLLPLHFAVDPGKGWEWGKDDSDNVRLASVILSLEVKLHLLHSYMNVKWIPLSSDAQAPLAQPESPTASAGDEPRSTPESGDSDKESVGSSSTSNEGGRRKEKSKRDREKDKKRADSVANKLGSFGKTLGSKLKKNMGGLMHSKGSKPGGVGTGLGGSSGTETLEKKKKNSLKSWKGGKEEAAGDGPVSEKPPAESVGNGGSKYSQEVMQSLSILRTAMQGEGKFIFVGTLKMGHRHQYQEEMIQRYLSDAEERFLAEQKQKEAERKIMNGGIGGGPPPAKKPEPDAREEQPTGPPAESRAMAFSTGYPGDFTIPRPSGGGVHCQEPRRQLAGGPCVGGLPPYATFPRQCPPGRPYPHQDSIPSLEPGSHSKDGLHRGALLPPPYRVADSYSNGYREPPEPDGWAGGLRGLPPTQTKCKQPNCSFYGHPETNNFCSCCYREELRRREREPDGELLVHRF
Summary of the method: as §1

PRPF8 = PRPF8 (UniProt Q6P2Q9)
Summary of the method: as §1

PSMD7 = target: T3, PSMD7 (UniProt P51665)
T3 sequence (whole entry): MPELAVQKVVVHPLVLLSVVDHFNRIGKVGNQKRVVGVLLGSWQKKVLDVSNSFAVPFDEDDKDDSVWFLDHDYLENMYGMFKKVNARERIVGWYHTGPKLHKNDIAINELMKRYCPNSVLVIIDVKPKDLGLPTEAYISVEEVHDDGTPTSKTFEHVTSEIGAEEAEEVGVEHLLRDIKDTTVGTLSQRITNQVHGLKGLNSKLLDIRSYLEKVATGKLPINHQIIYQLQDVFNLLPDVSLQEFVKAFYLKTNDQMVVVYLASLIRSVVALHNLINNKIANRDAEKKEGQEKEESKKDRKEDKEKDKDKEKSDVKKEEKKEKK
Summary of the method: as §1

UCHL1 = UCHL1 (UniProt P09936)
Chain of UCHL1 (P09936 whole entry, looked up): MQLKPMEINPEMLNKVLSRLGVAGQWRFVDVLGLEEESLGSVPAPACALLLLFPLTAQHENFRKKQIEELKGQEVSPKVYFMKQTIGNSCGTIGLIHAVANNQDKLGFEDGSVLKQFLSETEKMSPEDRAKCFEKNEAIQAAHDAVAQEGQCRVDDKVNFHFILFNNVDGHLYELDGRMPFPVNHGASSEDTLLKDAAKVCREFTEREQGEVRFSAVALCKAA
Summary of the method: as §1

UCHL3 = target: T4, UCHL3 (UniProt P15374)
T4 sequence (whole entry): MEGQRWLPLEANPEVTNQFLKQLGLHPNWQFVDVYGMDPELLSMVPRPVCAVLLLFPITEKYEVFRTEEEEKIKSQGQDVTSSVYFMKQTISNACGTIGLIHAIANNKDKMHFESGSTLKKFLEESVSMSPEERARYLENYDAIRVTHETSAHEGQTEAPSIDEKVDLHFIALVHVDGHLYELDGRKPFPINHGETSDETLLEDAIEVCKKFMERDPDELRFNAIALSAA
Summary of the method: as §1

UCHL5 = target: T5, UCHL5 (UniProt Q9Y5K5)
T5 sequence (whole entry): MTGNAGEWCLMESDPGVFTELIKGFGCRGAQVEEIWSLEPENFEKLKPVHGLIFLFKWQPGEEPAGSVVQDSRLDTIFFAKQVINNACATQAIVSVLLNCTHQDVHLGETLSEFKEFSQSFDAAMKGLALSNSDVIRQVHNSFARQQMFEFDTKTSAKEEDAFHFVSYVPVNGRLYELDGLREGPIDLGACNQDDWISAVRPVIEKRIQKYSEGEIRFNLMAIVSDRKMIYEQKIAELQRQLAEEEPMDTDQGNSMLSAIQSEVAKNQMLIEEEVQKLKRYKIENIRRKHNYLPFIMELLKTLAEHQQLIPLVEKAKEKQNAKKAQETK
Summary of the method: as §1

USP10 = USP10 (UniProt Q14694)
Chain of USP10 (Q14694 whole entry): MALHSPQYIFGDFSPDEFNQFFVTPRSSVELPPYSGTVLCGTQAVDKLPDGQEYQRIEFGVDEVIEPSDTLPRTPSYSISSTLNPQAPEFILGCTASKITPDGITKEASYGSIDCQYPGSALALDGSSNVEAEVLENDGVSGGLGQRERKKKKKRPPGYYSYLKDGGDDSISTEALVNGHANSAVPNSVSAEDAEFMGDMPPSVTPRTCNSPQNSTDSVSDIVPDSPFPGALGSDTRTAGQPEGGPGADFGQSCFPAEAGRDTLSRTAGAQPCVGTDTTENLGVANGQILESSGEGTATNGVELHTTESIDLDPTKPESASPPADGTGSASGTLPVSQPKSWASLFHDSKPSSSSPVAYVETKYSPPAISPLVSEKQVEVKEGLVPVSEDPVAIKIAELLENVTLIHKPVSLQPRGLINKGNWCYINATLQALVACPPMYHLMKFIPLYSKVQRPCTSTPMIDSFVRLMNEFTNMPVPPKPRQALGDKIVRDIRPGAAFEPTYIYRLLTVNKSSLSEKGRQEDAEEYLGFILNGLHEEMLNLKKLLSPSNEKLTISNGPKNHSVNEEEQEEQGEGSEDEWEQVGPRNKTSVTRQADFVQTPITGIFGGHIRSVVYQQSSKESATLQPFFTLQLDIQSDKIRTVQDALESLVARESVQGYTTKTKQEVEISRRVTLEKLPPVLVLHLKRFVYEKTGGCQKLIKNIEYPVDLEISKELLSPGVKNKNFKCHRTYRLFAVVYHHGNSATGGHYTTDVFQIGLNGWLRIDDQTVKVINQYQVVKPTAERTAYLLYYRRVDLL
Summary of the method: as §1

USP15 = target: T6, USP15 (UniProt Q9Y4E8)
T6 sequence (whole entry): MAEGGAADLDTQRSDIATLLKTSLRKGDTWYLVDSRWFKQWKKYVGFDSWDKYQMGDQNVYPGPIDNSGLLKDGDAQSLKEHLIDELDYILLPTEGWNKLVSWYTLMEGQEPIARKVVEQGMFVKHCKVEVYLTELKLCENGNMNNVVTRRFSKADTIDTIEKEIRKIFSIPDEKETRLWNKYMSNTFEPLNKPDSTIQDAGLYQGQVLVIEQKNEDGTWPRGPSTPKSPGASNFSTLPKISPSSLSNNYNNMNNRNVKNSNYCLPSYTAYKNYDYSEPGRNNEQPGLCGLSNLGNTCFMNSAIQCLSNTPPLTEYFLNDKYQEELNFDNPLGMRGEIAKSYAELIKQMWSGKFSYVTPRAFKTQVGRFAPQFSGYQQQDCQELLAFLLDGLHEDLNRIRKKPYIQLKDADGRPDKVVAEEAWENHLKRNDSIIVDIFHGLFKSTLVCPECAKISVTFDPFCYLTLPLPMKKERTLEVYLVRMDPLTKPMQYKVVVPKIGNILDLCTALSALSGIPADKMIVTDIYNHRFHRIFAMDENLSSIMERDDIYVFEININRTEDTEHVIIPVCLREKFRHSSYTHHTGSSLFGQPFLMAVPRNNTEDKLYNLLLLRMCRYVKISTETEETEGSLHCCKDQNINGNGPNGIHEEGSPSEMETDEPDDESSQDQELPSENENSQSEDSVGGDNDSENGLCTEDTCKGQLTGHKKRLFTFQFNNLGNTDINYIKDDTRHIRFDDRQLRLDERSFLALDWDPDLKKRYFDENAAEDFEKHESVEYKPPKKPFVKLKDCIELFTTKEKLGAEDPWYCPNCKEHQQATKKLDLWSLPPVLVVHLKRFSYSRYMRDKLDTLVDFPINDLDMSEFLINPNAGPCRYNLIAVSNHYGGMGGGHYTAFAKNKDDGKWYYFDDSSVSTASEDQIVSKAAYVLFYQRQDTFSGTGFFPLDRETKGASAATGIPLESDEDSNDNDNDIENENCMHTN
Summary of the method: as §1

USP16 = USP16 (UniProt Q9Y5T5)
Chain of USP16 (Q9Y5T5 whole entry, looked up): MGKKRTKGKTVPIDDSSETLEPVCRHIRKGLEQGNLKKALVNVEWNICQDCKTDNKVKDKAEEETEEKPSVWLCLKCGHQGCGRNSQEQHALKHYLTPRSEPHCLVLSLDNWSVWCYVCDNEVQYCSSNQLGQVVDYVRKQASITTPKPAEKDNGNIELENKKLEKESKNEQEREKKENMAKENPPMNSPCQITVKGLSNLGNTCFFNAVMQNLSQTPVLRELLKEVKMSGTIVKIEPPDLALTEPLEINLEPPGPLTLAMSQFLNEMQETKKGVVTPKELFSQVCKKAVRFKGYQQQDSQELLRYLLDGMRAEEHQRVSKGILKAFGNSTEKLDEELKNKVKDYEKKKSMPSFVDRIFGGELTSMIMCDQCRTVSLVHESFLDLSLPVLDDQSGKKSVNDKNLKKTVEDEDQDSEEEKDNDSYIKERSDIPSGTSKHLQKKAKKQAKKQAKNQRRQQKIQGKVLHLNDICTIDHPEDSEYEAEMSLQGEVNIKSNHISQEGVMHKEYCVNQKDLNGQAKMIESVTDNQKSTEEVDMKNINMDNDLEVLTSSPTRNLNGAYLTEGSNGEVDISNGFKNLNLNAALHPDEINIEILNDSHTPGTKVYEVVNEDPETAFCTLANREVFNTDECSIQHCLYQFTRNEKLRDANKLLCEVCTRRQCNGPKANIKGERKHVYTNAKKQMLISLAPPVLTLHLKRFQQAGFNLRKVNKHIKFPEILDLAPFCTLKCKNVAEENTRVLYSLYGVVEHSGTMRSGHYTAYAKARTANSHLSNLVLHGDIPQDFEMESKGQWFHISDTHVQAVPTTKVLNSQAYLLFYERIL
Summary of the method: as §1

Measured: log2 ratio of Biotin-Ahx-Ub-VS probe labelling

Cl.O=C(CCl)N[C@H]1C[C@@H](n2cccn2)C1
inactive: OTUD6B -0.0562 | OTUD7B -0.797 | PRPF8 0.13 | PSMD7 0.118 | UCHL1 -1.11 | UCHL3 0.478 | UCHL5 -0.14 | USP10 0.0484 | USP15 -0.22 | USP16 0.0253
